Shown are actives, neighbours in structure and some others; about 3.2% of the full set was active somewhere.
DAGLB inh = diacylglycerol lipase beta (human) inhibition. Q8NCG7. hit rate 0.059% among 340,000. HEK293T DAGLB membrane lysate, EnzChek fluorogenic substrate. inhibition, % at 5.17 µM; in the data active = inhibition above about 34%
DSG3 Ab inh = human desmoglein-3 autoantibody binding inhibition; hit rate 0.48% among 310,000; AID 588358; DSG3-coupled beads, scFv-anti-DSG3-GFP binding, flow cytometry; stronger effect = lower value; binding (percent of control), % at 10 µM;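 active = binding more than 3 SD below its plate's average and above zero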;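 note: hits lower antibody fragment binding to DSG3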
Target sequence (P32926 whole entry, looked up, the tested form may be a part): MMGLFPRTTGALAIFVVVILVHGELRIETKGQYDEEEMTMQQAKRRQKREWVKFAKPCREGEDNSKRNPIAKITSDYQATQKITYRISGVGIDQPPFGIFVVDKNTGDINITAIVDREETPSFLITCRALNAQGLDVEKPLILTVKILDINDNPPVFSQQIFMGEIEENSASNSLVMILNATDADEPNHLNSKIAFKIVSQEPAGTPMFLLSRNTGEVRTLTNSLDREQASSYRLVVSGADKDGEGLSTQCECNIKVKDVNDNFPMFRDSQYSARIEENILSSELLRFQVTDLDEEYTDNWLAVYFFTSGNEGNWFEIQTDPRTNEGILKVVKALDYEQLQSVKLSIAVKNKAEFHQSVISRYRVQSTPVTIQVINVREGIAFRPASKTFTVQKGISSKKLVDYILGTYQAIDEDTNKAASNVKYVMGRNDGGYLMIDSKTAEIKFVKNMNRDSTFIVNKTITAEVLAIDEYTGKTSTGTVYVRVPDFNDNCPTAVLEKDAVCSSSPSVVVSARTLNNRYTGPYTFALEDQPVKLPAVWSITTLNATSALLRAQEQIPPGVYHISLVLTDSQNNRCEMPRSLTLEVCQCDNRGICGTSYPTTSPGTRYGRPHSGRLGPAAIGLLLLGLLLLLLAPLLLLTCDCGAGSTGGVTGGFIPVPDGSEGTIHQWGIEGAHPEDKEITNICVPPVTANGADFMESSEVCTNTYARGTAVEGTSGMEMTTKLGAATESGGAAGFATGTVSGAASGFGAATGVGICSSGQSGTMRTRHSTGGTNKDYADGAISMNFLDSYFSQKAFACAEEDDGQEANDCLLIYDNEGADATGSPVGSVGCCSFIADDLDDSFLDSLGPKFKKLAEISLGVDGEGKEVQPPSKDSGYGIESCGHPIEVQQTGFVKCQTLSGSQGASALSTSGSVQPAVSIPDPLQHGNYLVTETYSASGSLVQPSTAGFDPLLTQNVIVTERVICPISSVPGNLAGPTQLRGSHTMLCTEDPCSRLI
MsrA inh = inhibits bovine methionine sulfoxide reductase A | AID 651718 | hit rate 0.75% among 360,000 | purified bovine MsrA, absorbance read-out | inhibition, % at 15.5 µM; in the data active = inhibition above about 4.5%
NadD block = inhibitors of Staphylococcus aureus NadD; purified NadD enzyme, colorimetric absorbance read-out; inhibition, % at 20 µM; hit rate 0.78% among 360,000; in the data active = inhibition above about 26%
rCAG RNA binder = r(CAG) repeat RNA binding; TO-PRO-1 dye displacement fluorescence; inhibition, % at 3 µM; hit rate 1.3% among 370,000;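 active = inhibition above the plate cutoff, the mean of all test compounds on that plate plus 3 SD, cut at about 35% in these data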;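 note: higher means more dye released from RNA so lower well fluorescence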
bovine MsrA act = activators of bovine methionine sulfoxide reductase A. activation, % at 10.6 µM. hit rate 0.3% among 360,000. purified bovine MsrA, absorbance read-out; in the data active = activation above about 7.5%
Of the large screens only hits and unclear results are named; the others gave an inactive call.

Cc1oc(-c2ccc(Cl)cc2)nc1CS(=O)CC(=O)NCc1ccccc1 (stereo not drawn)	DSG3 Ab inh 67
CN(C)/C=C/C(=O)c1ccn(S(=O)(=O)c2ccccc2)c1	none
O=c1c2c([N+](=O)[O-])cc([N+](=O)[O-])cc2sn1-c1ccc(Br)cc1	DSG3 Ab inh -121, NadD block 30 (no result: MsrA inh, rCAG RNA binder)
CCOC(=O)c1cc2c(C)nn(-c3ccccc3)c2s1	DSG3 Ab inh -30
COc1ccc2nc(NC(=O)c3sc4nc(C)cc(C)c4c3N)sc2c1	DSG3 Ab inh 74
O=C(NCCCCc1ccccc1)Nc1ccc(F)cc1F	DSG3 Ab inh 92.4
COc1ccc(N=C2S/C(=C\c3ccc(OCC(=O)O)cc3)C(=O)N2CCc2c[nH]c3ccccc23)cc1	DSG3 Ab inh 46, rCAG RNA binder 68
CSc1nsc(/C=C/Nc2ccc(C(=O)O)cc2)c1C#N	rCAG RNA binder 46
CCN(CC)c1ccc(/C=N/NC(=O)OC)c(O)c1	MsrA inh 7.2
Cc1ccccc1CN1CCCCC(NC(=O)c2cc(-c3ccccc3)no2)C1=O (stereo not drawn)	none (no result: DAGLB inh, DSG3 Ab inh, MsrA inh, NadD block, bovine MsrA act)
COc1ccc(/C=C(\C#N)C(=O)NCCc2ccccc2)cc1OCc1ccccc1	none
O=C(Nc1nc(-c2ccccc2)c(C(=O)c2ccccc2)s1)c1ccc(S(=O)(=O)N2CCCC2)cc1	DSG3 Ab inh -1.0
COc1ccc(N=C2NC(=O)/C(=C\c3ccco3)S2)cc1	none
O=c1[nH]c(/C=C\c2ccc(O)c(Cl)c2)nc(O)c1[N+](=O)[O-]	MsrA inh 4.6
Cc1nn(CCC#N)c(NC(=O)c2ccc(Cl)cc2Cl)c1P(=O)(Nc1ccc([N+](=O)[O-])cc1)N1CCOCC1 (stereo not drawn)	MsrA inh 4.7
Cc1ccc(C(=O)O)cc1-c1ccc(C=C2C(=O)c3ccccc3C2=O)o1	none
O=C(CCc1nc2ccccc2c(=O)[nH]1)OCc1ccc(-c2ccccc2)cc1	DSG3 Ab inh 7.9
COC(=O)[C@]12C[C@H](CC(=O)NCc3ccc(OC)c(OC)c3)C(=O)N(Cc3ccco3)C1=C[C@H](C(C)C)O[C@@H]2C1CC1	none (no result: DAGLB inh, DSG3 Ab inh, MsrA inh, NadD block, bovine MsrA act)
O=C(C(=O)N1CCN(c2ccccc2)CC1)c1ccco1	none (no result: DAGLB inh, DSG3 Ab inh, NadD block, bovine MsrA act)
Cc1ccc(Cn2cc(CN(C3CC3)S(=O)(=O)c3ccccc3Br)nn2)cc1	none (no result: DAGLB inh, DSG3 Ab inh, MsrA inh, NadD block, bovine MsrA act)
Cc1nn(C)cc1C(C(=O)NC1CCCCC1)N(Cc1ccc(F)cc1)C(=O)c1cnccn1 (stereo not drawn)	DSG3 Ab inh 54 (no result: DAGLB inh)
COCCNc1oc(/C=C/c2ccccc2)nc1C#N	none
CN(C)c1ccc(/C=C2\SC(=S)N(Nc3ncc(C(F)(F)F)cc3Cl)C2=O)cc1	none (no result: DSG3 Ab inh)
CC1(C)CN(C2CCCCC2)C(=O)[C@H]1CC(=O)Nc1ccc(Br)cc1	none
COc1cccc(NC(=O)C2(C)CCN2CCc2ccccc2)c1 (stereo not drawn)	none (no result: DAGLB inh, DSG3 Ab inh)
Cc1cc(C)cc(OCCNC(=O)c2cc(S(=O)(=O)N3CCOCC3)ccc2F)c1	DSG3 Ab inh 58
N=c1oc2c3c4c(cc2cc1C(=O)Nc1ccccc1)CCCN4CCC3	NadD block 31 (no result: MsrA inh, rCAG RNA binder)
CC1=CC2=C(C=O)C(=O)C(C)(O)C(O)C2=CO1 (stereo not drawn)	none
Cc1ccc(N2CCN(C3=NC(=O)/C(=C\c4cn[nH]c4-c4ccccc4)S3)CC2)cc1	NadD block 42
Cc1c(-c2ccc(Cl)cc2)oc(=O)c2c(N)n(-c3ccccc3)nc12	DSG3 Ab inh -17
Cn1c(NCc2cccnc2)nc2cc(-c3cccc(C(=O)NCCO)c3)sc2c1=O	none (no result: DAGLB inh, DSG3 Ab inh)
CCOC(=O)[C@]12CCCC=C1N(CCCOC)C(=O)[C@@H]2CC(=O)N1CCCC1	none (no result: DAGLB inh, DSG3 Ab inh, MsrA inh, NadD block, bovine MsrA act)
COc1ccccc1CCc1nnc(CCC(=O)NC(C)Cc2ccsc2)o1 (stereo not drawn)	DSG3 Ab inh 8.6
Cn1c(SCc2ccc(F)cc2)nnc1-c1cnccn1	DSG3 Ab inh 76
COC(=O)[C@H](CC(C)C)N1Cc2nnn(Cc3ccccc3)c2-c2cc(F)ccc2S1(=O)=O	none (no result: DAGLB inh, DSG3 Ab inh, MsrA inh, NadD block, bovine MsrA act)
O=c1c2ccccc2oc2ccc(NCCCN3CCOCC3)cc12	none
O=S1(=O)c2c(NCc3ccco3)cccc2Oc2ccccc2CN1Cc1cn(Cc2ccc(C(F)(F)F)cc2)nn1	none (no result: DAGLB inh, DSG3 Ab inh, MsrA inh, NadD block, bovine MsrA act)
FC(F)(F)c1cc(Cl)c2nc(-c3ccccc3)c(Cc3ccsc3)n2c1	none (no result: DAGLB inh, DSG3 Ab inh)
O=[N+]([O-])c1ccc(Cl)c(CN2CCN(c3ncc(Cc4ccccc4)cn3)CC2)c1	none (no result: DAGLB inh, DSG3 Ab inh, NadD block, bovine MsrA act)
O=C(NC(=S)Nc1ccc(N2CCOCC2)cc1)c1ccc(Cl)cc1	DSG3 Ab inh 73
O=C1Nc2ccc(Br)cc2/C1=N\N=C\C1=C(N2CCOCC2)C(=C/c2ccccc2)/CC1	DSG3 Ab inh 86
O=C(/C=C/c1ccccc1)NC(=S)Nc1ccc(N2CCOCC2)cc1	DSG3 Ab inh 76
NC(=O)c1ccsc1NC(=O)COC(=O)c1cc(=O)[nH]c2ccccc12	DSG3 Ab inh 83
Cc1cc(N)cc(C)c1-c1c(Br)cc(N)cc1Br	none
Cc1cc(C)cc(OCC(=O)OCC(=O)NCCC2=CCCCC2)c1	DSG3 Ab inh -9.8
COC(=O)c1ccc(/C=C2\CCn3c2nc2cc(C(=O)O)ccc2c3=O)cc1	none (no result: MsrA inh, rCAG RNA binder)
COc1cccc(-c2oc3c(c2C#CC2(N)CCCCC2)C(O)CCC3)c1 (stereo not drawn)	none (no result: DAGLB inh, DSG3 Ab inh)
C#CCOCCOCCOCCNc1nc(N2CCN(C(=O)CCCCCCCCCCNC(=O)Cn3cc(C[C@@H](C)O)nn3)CC2)nc(N2CCN(C(=O)CCCCCCCCCCNC(=O)[C@H](CCCN=C(N)N)n3cc(C[C@@H](C)CC)nn3)CC2)n1	NadD block 38 (no result: MsrA inh, rCAG RNA binder)
COC1=CC(=O)C(O)=C(CCCCCCC/C=C/CCCCCCCC2=C(O)C(=O)C=C(OC)C2=O)C1=O	NadD block 51 (no result: MsrA inh, rCAG RNA binder)
Cc1ccc(-n2c(-c3ccncc3)nnc2-c2cccs2)cc1	DSG3 Ab inh -8.5
O=C(C1CCCN(S(=O)(=O)c2ccc(Br)s2)C1)N1CCN(Cc2ccccc2)CC1 (stereo not drawn)	none (no result: DAGLB inh, DSG3 Ab inh, MsrA inh, NadD block, bovine MsrA act)
C=CCN1C(=O)/C(=C\C(C)=C\c2ccccc2)SC1=S	none
O=C(CN1C(=O)S/C(=C/c2cccs2)C1=O)N1CCCC1	none
O=C(Sc1n[nH]c(=O)[nH]c1=O)c1ccccc1	bovine MsrA act 10.2
CCOc1ccc(/C=N/n2c(C)nc3ccccc3c2=O)cc1	DSG3 Ab inh 68 (no result: MsrA inh, rCAG RNA binder)
COc1ccc(C(=O)c2ccc(N3CCOCC3)c([N+](=O)[O-])c2)cc1	MsrA inh 4.6
CN(C)/C=N/c1ncc(C(=O)c2ccc(-c3ccccc3)cc2)s1	none (no result: DSG3 Ab inh)
COc1ccc(NC(=O)CSc2nc3ccsc3c(=O)n2CCC(=O)O)cc1	none
CC(C)Sc1nc(C(F)(F)F)cc(=O)n1-c1ccccc1	bovine MsrA act 14
COc1ccc(C(=O)c2[nH]c(N)c(C(=O)NCCc3c[nH]c4ccccc34)c2-c2ccc(Cl)c(F)c2)cc1	none (no result: DAGLB inh, DSG3 Ab inh)
